Source: the supplement of paper PMC6555819

Tests used:
Assay in all cases: PBM binding z-score (relative to random genomic background probes); higher = stronger binding; sequences stand for … in GC…GCGATTGACAGCGTAGAATGAAGG
[1] = system: PPARg:RXRa DBDmut IVT, anti-RXR (DBD mutation: RXRa K156A/R161A, NR concentration 270 nM, RXRa partner concentration 90 nM)
Outline: (§1)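 For binding z-scores, the reference was random background probes on custom Agilent 4×180K protein-binding microarrays. These arrays were incubated 1 h with ligand-free nuclear receptor dimers in PBS pH 7.4, 2% milk, 0.02% Triton X-100, 1 mM DTT, 0.2 mg/mL BSA and 0.4 mg/ml salmon testes DNA. Fluorescence was scanned after antibody detection of each partner (one per run) and regression-normalized.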

[2] = system: PPARg:RXRa IVT, anti-PPARg (NR concentration 270 nM, RXRa partner concentration 90 nM)
Outline: as §1

[3] = system: PPARg DBDmut:RXRa IVT, anti-PPARg (DBD mutation: PPARg1 K132A/R137A, NR concentration 270 nM, RXRa partner concentration 90 nM)
Outline: as §1

[4] = system: PPARg DBDmut IVT, anti-PPARg (DBD mutation: PPARg1 K132A/R137A, NR concentration 270 nM)
Outline: as §1

[5] = system: PPARg homodimer (NR concentration 180 nM)
Outline: as §1

[6] = system: PXR:RXRa (NR concentration 270 nM, RXRa partner concentration 90 nM)
Outline: as §1

[7] = system: PXR homodimer (NR concentration 270 nM)
Outline: as §1

[8] = system: RARa:RXR (NR concentration 270 nM, RXRa partner concentration 90 nM)
Outline: as §1

[9] = system: RARa homodimer (NR concentration 270 nM)
Outline: as §1

[10] = system: RARb:RXRa (NR concentration 270 nM, RXRa partner concentration 90 nM)
Outline: as §1

Row | Sequence | PBM binding z-score [1] | PBM binding z-score [2] | PBM binding z-score [3] | PBM binding z-score [4] | PBM binding z-score [5] | PBM binding z-score [6] | PBM binding z-score [7] | PBM binding z-score [8] | PBM binding z-score [9] | PBM binding z-score [10]
1 | CCTTACGGGTCACTGTCAGGTTATAGCATTTGGA | 3.32 | 3.7 | 0.509 | -0.255 | 3.86 | 3.99 | -0.056 | 4.71 | 1.03 | 3.87
2 | ACTATTAGTTGACTTGGGGCAACCGATACGACGC | 0.684 | 0.607 | 1.18 | 1.45 | 0.367 | 0.156 | 0.385 | 0.245 | 0.466 | 0.789
3 | CGAGCTAGGTCAAGGACAGTGAATCTCCGCACGC | 3.38 | 2.99 | -0.96 | -1.07 | 1.61 | 1.01 | -0.22 | 2.02 | 0.121 | 3.74
4 | CCTAGCAGGCCAATCTGGGTCACCCAAGGCTTGA | 3.64 | 4.92 | -0.253 | -1.35 | 0.456 | 1.03 | -0.451 | 1.59 | -0.135 | 1.62
5 | AGAACGATGGCACGCTGAGTTGATAGCAGAGTAG | -0.571 | -0.274 | 0.264 | -0.833 | 0.102 | -0.552 | -0.384 | -0.792 | -0.387 | -0.628
6 | AGAACGAGGGCACGGTGAGTTGATAGCAGAGTAG | 3.46 | 4.14 | 1.46 | 0.552 | 0.477 | 1.76 | 0.0665 | 1.27 | -0.263 | 2.75
7 | ATCGATAGGTCGACGAGGTGAGTATACACCGTTT | -0.138 | 0.962 | 0.958 | -0.138 | 0.219 | 0.735 | 0.0845 | 1.6 | 0.235 | 1.65
8 | TTACCAAGGTGAAGGTCGGTGATCCCTCTGTAGA | 1.69 | 2.91 | -0.0946 | -0.454 | 0.55 | 0.481 | -0.271 | 1.28 | 0.175 | 1.96
9 | CTCGCAAGGTCGGTTGAGGTGAGTATACGGATAA | -0.323 | 0.241 | -0.57 | -0.227 | -0.181 | 1.73 | -0.0452 | 1.19 | -0.537 | 1.77
10 | TGTCAAAGTTCAAAAGTAACGTAAGTATCCACAC | -0.0254 | 3.6 | 1.92 | 2.39 | 1.89 | 4.46 | 3.74 | 3.65 | 1.1 | 4.6
11 | CTCGAAAGGTCGGTTGCGGTGAGTATACGGATAA | 0.303 | 0.901 | 0.157 | 0.202 | 0.797 | 1.4 | -0.173 | 1.62 | -0.203 | 2.92
12 | ATATGTAGGTTACATCCGGGTCATTCGGGCTATG | 7.29 | 7.46 | 3.23 | 1.74 | 1.58 | 3.48 | 1.47 | 3.61 | 0.896 | 2.27
13 | TCATATAGATAAAAGGTGAAAGTCGGTGTGGTAA | 3.23 | 2.25 | 0.674 | 0.805 | 1.56 | 1.12 | 0.535 | 1.83 | 1.65 | 1.73
14 | CAAAGTAGGTCACAGAGGTCAAAGTCCGTGCGTA | 8.54 | 8.94 | 1.99 | 2.62 | 4.88 | 6.71 | 10.8 | 7.4 | 2.67 | 5.14
15 | TCTTGTAGATCAACAGGAGGTAAAGAAAGATCGA | 1.4 | 0.479 | 0.613 | 0.824 | -0.233 | 0.0383 | -0.784 | -0.044 | -0.132 | -0.124
16 | CCTAGTTGGTCCGGAGGTCACACACCGGATATGA | 0.0727 | 1.77 | -0.285 | 0.613 | 2.74 | 4.13 | 1.54 | 4.43 | 1.45 | 3.47
17 | CCTACTGGGCCACGAAAAGTCATTGATTCAGTGA | 5.95 | 5.51 | -0.0211 | -0.417 | 0.0392 | -0.419 | -0.579 | -0.211 | -0.346 | 0.629
18 | TCTTGTAGATCAAGCAGGTTAAGAAAGCCTGAGT | 1.72 | 0.78 | 0.218 | 0.401 | 0.138 | 0.519 | 0.388 | 0.546 | -0.0455 | 0.228
19 | AGTCAAAGTTCACTAGGTAACCTAAGATTCAGCT | 3.06 | 5.17 | 0.689 | 0.943 | 2.98 | 4.37 | 4.07 | 3.78 | 1.73 | 4.7
20 | AGAATGAGGTTATACGTAGATCAGGGGAGAAAGT | 4.24 | 2.13 | 1.07 | 0.577 | 0.74 | 1.36 | 0.423 | 1.87 | 1.13 | 1.45
21 | TCGAGTAGGTTAGGGGCCTTCAGAATGGCGTCGA | 1.32 | 1.07 | -0.729 | -0.939 | -0.145 | -0.478 | -0.829 | -0.114 | -1.13 | 0.24
22 | GCTATTAGTTGAAAGGGTAACCGAATGATTCTCG | 0.535 | 0.734 | 0.307 | 0.443 | 0.807 | 0.366 | 0.207 | 1.02 | 0.465 | 0.813

Row | Sequence | PBM binding z-score [1] | PBM binding z-score [2] | PBM binding z-score [3] | PBM binding z-score [4] | PBM binding z-score [5] | PBM binding z-score [6] | PBM binding z-score [7] | PBM binding z-score [8] | PBM binding z-score [9] | PBM binding z-score [10]
23 | ACTAGCAGGCCAAGGGTTACTCAAGATTAGTCCG | 0.518 | 2.14 | -0.596 | -0.597 | 0.215 | 0.27 | -0.411 | 1.05 | -0.361 | 0.894
24 | ACTATTTGTTGACTTAGGGCAACCGATACGACGC | 0.22 | 0.532 | 1.51 | 1.78 | 0.884 | 0.185 | 0.38 | 0.364 | 0.997 | 1.03
25 | GGAACCAGGGCAAGTTGATAGCAGAGTTTGATGG | 4.63 | 3.75 | 0.246 | 1.22 | 1.02 | 0.554 | 0.742 | 0.217 | 0.68 | 2.26
26 | GATAGAGGGTCAGCTAGAGGCCAGAGTATGGAAA | 1.62 | 2.24 | -0.25 | -0.22 | 1.64 | 2.44 | -0.0848 | 3.7 | 0.224 | 3.85
27 | GCTGGCAGGCCATTTGGGTCACTCAATGACGGGC | 0.621 | 1.63 | -1.06 | -1.22 | -0.317 | 0.654 | 0.117 | 0.679 | -0.882 | 1.63
28 | CGAAGTAGGTCAAGGACAGTGAATCTCCGCACGC | 8.4 | 8.73 | 5.06 | 1.85 | 2.14 | 1.39 | -0.253 | 2.46 | 0.686 | 3.95
29 | CCGAGTAGATTATGGGGCATTCAGGCAACGGTGA | 0.855 | 1 | -0.628 | -0.679 | 0.156 | -0.457 | 0.0578 | -0.525 | -0.197 | 0.0647
30 | CGTCCAAGTTCAGCAGGTCAGTGAAAGCGACGTG | 0.444 | 0.339 | -0.163 | -0.669 | 1.77 | 2.59 | 1.6 | 2.38 | 0.583 | 3.75
31 | GCTGTTAGGTCAGGTTGGTCAGCTAACGGGTACG | 2.26 | 1.9 | -0.586 | 0.313 | 1.07 | 0.645 | -0.159 | 1.28 | 0.0798 | 3.49
32 | TCGTGTAGATCAGCAGGTTAAGAAAGCTGGCCAA | 1.06 | -0.357 | -0.818 | -0.881 | 0.306 | -0.0142 | -0.356 | 0.167 | -0.19 | -0.0644
33 | TCTATTAGTTGATTAGGGCAGCCGAAACAGCGGA | 1.91 | 1.17 | 1.45 | 0.97 | 0.935 | 0.355 | 0.226 | 0.394 | 0.461 | 0.624
34 | TAGCTTAGGTCATGCGGGCCAGTATAGTGTCGGC | 1.52 | 1.65 | 1.35 | 0.321 | 1.44 | 1.85 | -0.011 | 2.73 | -0.0276 | 3.87
35 | CCTACTGGGACAAGGTCATTGATCAGTCAAAGCA | 3.79 | 4.66 | -0.0252 | -0.0828 | 2.28 | 3.8 | 1.59 | 3.89 | 0.375 | 3.26
36 | TCATGTAGGTAAAGGTGAAAGTCGAACGATATGA | 4.4 | 4.97 | 1.57 | 1.56 | 0.969 | 0.939 | 0.207 | 1.53 | 0.733 | 2.05
37 | CCGACTGGAGCAGAAAGGTTACCATACCATCCGG | 0.54 | 0.511 | -0.716 | -0.66 | 0.708 | 1.02 | -0.102 | 2.11 | -0.788 | 1.52
38 | TCTTGTAGATCAATAGAGGTTAAGTAAGTGCGCT | 1.78 | 1.22 | 0.705 | 0.692 | 0.3 | 3.96 | 0.52 | 2 | 0.239 | 0.993
39 | TCTCGGAGTACACGAAGGTCAGAGCTTTCCAGAG | 1.19 | 0.734 | -1.26 | -1.48 | 1.11 | 2.01 | 0.814 | 2 | -0.696 | 2.58
40 | CCGACTTGGGCAGAAAGGTTACCATACCATCCGG | -0.147 | -0.369 | -0.764 | -1.15 | 0.811 | 0.592 | -0.331 | 1.16 | -0.0756 | 1.12
41 | AGAACGAGGGCAATAAGTTGATAGCACGGGTGGC | 3.47 | 2.3 | 0.463 | -0.691 | 0.0949 | 1.09 | 3.39 | 0.217 | 0.04 | 1.84
42 | CTCGAAAGGTCGGTAGAGGTGAGTATACGGATAA | -0.427 | 1.32 | -0.234 | 0.272 | 1.1 | 2.69 | 0.0204 | 2.63 | 0.416 | 3.13
43 | CTCGAAAGGTCGTGCTCAGGTTAGTATACCAAAC | 0.848 | 1.77 | 0.0664 | 0.423 | 2.46 | 3.94 | 0.392 | 4.55 | 0.346 | 4.09
44 | CTCGTAAGGTCGTGCTCAGGTGAGTATACCAAAC | 0.319 | 1.17 | 0.192 | 0.162 | 1.03 | 2.23 | -0.00148 | 3.61 | -0.224 | 2.83
